{"source": "the supplement of paper PMC7366291", "details_in_all_cases": "25 µM; exposure: 24-48 hpf", "key": {"[1]": {"system": "Danio rerio Tg(wt1b:EGFP) embryo, pronephros", "assay": "glomerular separation, fold change vs DMSO control; higher = glomeruli further apart (abnormal)", "outline": "(§1)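 Dechorionated Tg(wt1b:EGFP) zebrafish embryos were treated with 25 μM compound in 0.5% DMSO, in HEPES-buffered E3 with 0.003% PTU, from 24 to 48 hpf at 28.5°C. On maximum projections of dorsal pronephros images, 16 hand-placed reference points in Fiji gave distances and angles, and values more than 2 SD from the feature mean were left out. Results are fold changes over the mean of same-day DMSO-treated embryos.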"}, "[2]": {"system": "Danio rerio Tg(wt1b:EGFP) embryo, pronephros", "assay": "glomerular width (mean of left and right), fold change vs DMSO control; higher = wider glomerulus", "outline": "as §1"}, "[3]": {"system": "Danio rerio Tg(wt1b:EGFP) embryo, pronephros", "assay": "fraction of imaged embryos annotated as normal kidney; higher = less nephrotoxic; extreme values may be limits of the assay", "outline": "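Embryos of the Tg(wt1b:EGFP) zebrafish line were dechorionated and held in 12-well plates with 25 μM compound in 0.5% DMSO and 5 mM HEPES-buffered E3 containing 0.003% PTU, from 24 to 48 hpf at 28.5°C. Larvae were then anaesthetised with tricaine, set dorsal side up in agarose-filled 96-well plates, and their pronephroi imaged by widefield fluorescence at 470 nm over 10 z-slices. Each value is the fraction of embryos per treatment placed in the normal-kidney category after manual annotation of maximum projections.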"}, "[4]": {"system": "Danio rerio Tg(wt1b:EGFP) embryo, pronephros", "assay": "pronephric angle neck segment to proximal convoluted tubule (mean of left and right), fold change vs DMSO control; higher = larger pronephric angle", "outline": "as §1"}}, "note": "Where a name gives a salt, the structure may show the parent alone. ± gives the standard deviation or the standard deviation of the averaged measurements."}
{"compound": "CCCCCCNC(=O)n1cc(F)c(=O)[nH]c1=O", "note": "[Carmofur]", "values": [{"measurement": "glomerular separation", "setting": "[1]", "result": "8.71 ± 3.1"}, {"measurement": "glomerular width", "setting": "[2]", "result": "0.552 ± 0.03"}, {"measurement": "fraction of imaged embryos annotated as normal kidney", "setting": "[3]", "result": 0}, {"measurement": "pronephric angle neck segment", "setting": "[4]", "result": "1.72 ± 0.072"}]}
{"compound": "CN(C)CCc1c[nH]c2ccc(C[C@H]3COC(=O)N3)cc12", "note": "[Zolmitriptan]", "values": [{"measurement": "glomerular separation", "setting": "[1]", "result": "0.75 ± 0.13"}, {"measurement": "glomerular width", "setting": "[2]", "result": "0.941 ± 0.034"}, {"measurement": "fraction of imaged embryos annotated as normal kidney", "setting": "[3]", "result": 0.833}, {"measurement": "pronephric angle neck segment", "setting": "[4]", "result": "1.03 ± 0.019"}]}
{"compound": "CO[C@H]1/C=C/O[C@@]2(C)Oc3c(C)c(O)c4c(O)c(c5c(nc6cc(C)ccn65)c4c3C2=O)NC(=O)/C(C)=C\\C=C\\[C@H](C)[C@H](O)[C@@H](C)[C@@H](O)[C@@H](C)[C@H](OC(C)=O)[C@@H]1C", "note": "[Rifaximin]", "values": [{"measurement": "glomerular separation", "setting": "[1]", "result": "0.666 ± 0.16"}, {"measurement": "glomerular width", "setting": "[2]", "result": "1.06 ± 0.019"}, {"measurement": "fraction of imaged embryos annotated as normal kidney", "setting": "[3]", "result": 0.833}, {"measurement": "pronephric angle neck segment", "setting": "[4]", "result": "0.984 ± 0.022"}]}
{"compound": "COC(=O)C1=C(C)NC(C)=C(C(=O)OCCN(C)Cc2ccccc2)C1c1cccc([N+](=O)[O-])c1", "note": "(centres undefined) [Nicardipine hydrochloride]", "values": [{"measurement": "glomerular separation", "setting": "[1]", "result": "1.13 ± 0.73"}, {"measurement": "glomerular width", "setting": "[2]", "result": "1 ± 0.027"}, {"measurement": "fraction of imaged embryos annotated as normal kidney", "setting": "[3]", "result": 0.909}, {"measurement": "pronephric angle neck segment", "setting": "[4]", "result": "1.01 ± 0.036"}]}
{"compound": "CC(=O)OCC(=O)[C@@]12N=C(C)O[C@@H]1C[C@H]1[C@@H]3CCC4=CC(=O)C=C[C@]4(C)[C@H]3[C@@H](O)C[C@@]12C", "note": "[Deflazacort]", "values": [{"measurement": "glomerular separation", "setting": "[1]", "result": "1.15 ± 0.41"}, {"measurement": "glomerular width", "setting": "[2]", "result": "1.06 ± 0.014"}, {"measurement": "fraction of imaged embryos annotated as normal kidney", "setting": "[3]", "result": 0.25}, {"measurement": "pronephric angle neck segment", "setting": "[4]", "result": "0.944 ± 0.058"}]}
{"compound": "CN(C)[C@@H]1C(O)=C(C(=O)NCNCCCC[C@H](N)C(=O)O)C(=O)[C@@]2(O)C(O)=C3C(=O)c4c(O)cccc4[C@@](C)(O)[C@H]3C[C@@H]12", "note": "[Lymecycline]", "values": [{"measurement": "glomerular separation", "setting": "[1]", "result": "1.2 ± 0.48"}, {"measurement": "glomerular width", "setting": "[2]", "result": "0.916 ± 0.014"}, {"measurement": "fraction of imaged embryos annotated as normal kidney", "setting": "[3]", "result": 1}, {"measurement": "pronephric angle neck segment", "setting": "[4]", "result": "0.97 ± 0.023"}]}
{"compound": "CNCCC=C1c2ccccc2C=Cc2ccccc21", "note": "[Norcyclobenzaprine]", "values": [{"measurement": "glomerular separation", "setting": "[1]", "result": "1.12 ± 0.86"}, {"measurement": "glomerular width", "setting": "[2]", "result": "1.01 ± 0.051"}, {"measurement": "fraction of imaged embryos annotated as normal kidney", "setting": "[3]", "result": 0.833}, {"measurement": "pronephric angle neck segment", "setting": "[4]", "result": "0.94 ± 0.027"}]}
{"compound": "Cc1c(-c2ccccc2)oc2c(C(=O)OCCN3CCCCC3)cccc2c1=O", "note": "[Flavoxate hydrochloride]", "values": [{"measurement": "glomerular separation", "setting": "[1]", "result": "1.17 ± 0.37"}, {"measurement": "glomerular width", "setting": "[2]", "result": "1.08 ± 0.037"}, {"measurement": "fraction of imaged embryos annotated as normal kidney", "setting": "[3]", "result": 0.75}, {"measurement": "pronephric angle neck segment", "setting": "[4]", "result": "1.06 ± 0.02"}]}
{"compound": "O=P(O)(O)C(O)(Cc1cccnc1)P(=O)(O)O", "note": "[Risedronic acid monohydrate]", "values": [{"measurement": "glomerular separation", "setting": "[1]", "result": "0.755 ± 0.35"}, {"measurement": "glomerular width", "setting": "[2]", "result": "1.04 ± 0.032"}, {"measurement": "fraction of imaged embryos annotated as normal kidney", "setting": "[3]", "result": 0.833}, {"measurement": "pronephric angle neck segment", "setting": "[4]", "result": "0.975 ± 0.027"}]}
{"compound": "CCN1CCCC(OC(=O)C(c2ccccc2)c2ccccc2)C1", "note": "(centres undefined) [Piperidolate hydrochloride]", "values": [{"measurement": "glomerular separation", "setting": "[1]", "result": "0.836 ± 0.28"}, {"measurement": "glomerular width", "setting": "[2]", "result": "0.997 ± 0.01"}, {"measurement": "fraction of imaged embryos annotated as normal kidney", "setting": "[3]", "result": 0.75}, {"measurement": "pronephric angle neck segment", "setting": "[4]", "result": "0.98 ± 0.016"}]}
{"compound": "CCN(CC)CCOC(=O)C(c1ccccc1)c1ccccc1", "note": "[Adiphenine hydrochloride]", "values": [{"measurement": "glomerular separation", "setting": "[1]", "result": "1.14 ± 0.47"}, {"measurement": "glomerular width", "setting": "[2]", "result": "0.979 ± 0.026"}, {"measurement": "fraction of imaged embryos annotated as normal kidney", "setting": "[3]", "result": 0.917}, {"measurement": "pronephric angle neck segment", "setting": "[4]", "result": "0.98401 ± 0.00017"}]}
{"compound": "CCOC(=O)[C@H](CCc1ccccc1)N[C@H]1CCc2ccccc2N(CC(=O)O)C1=O", "note": "[Benazepril hydrochloride]", "values": [{"measurement": "glomerular separation", "setting": "[1]", "result": "0.73 ± 0.18"}, {"measurement": "glomerular width", "setting": "[2]", "result": "1.05 ± 0.023"}, {"measurement": "fraction of imaged embryos annotated as normal kidney", "setting": "[3]", "result": 0.75}, {"measurement": "pronephric angle neck segment", "setting": "[4]", "result": "0.964 ± 0.087"}]}
{"compound": "C[C@H](N[C@@H](CCc1ccccc1)C(=O)O)C(=O)N1CCC[C@H]1C(=O)O", "note": "[Enalaprilat dihydrate]", "values": [{"measurement": "glomerular separation", "setting": "[1]", "result": "1.03 ± 0.34"}, {"measurement": "glomerular width", "setting": "[2]", "result": "1 ± 0.012"}, {"measurement": "fraction of imaged embryos annotated as normal kidney", "setting": "[3]", "result": 1}, {"measurement": "pronephric angle neck segment", "setting": "[4]", "result": "1.01 ± 0.025"}]}
{"compound": "Cc1ccnc2c1NC(=O)c1cccnc1N2C1CC1", "note": "[Nevirapine]", "values": [{"measurement": "glomerular separation", "setting": "[1]", "result": "1.13 ± 0.48"}, {"measurement": "glomerular width", "setting": "[2]", "result": "1.02 ± 0.016"}, {"measurement": "fraction of imaged embryos annotated as normal kidney", "setting": "[3]", "result": 0.917}, {"measurement": "pronephric angle neck segment", "setting": "[4]", "result": "1.03 ± 0.048"}]}
{"compound": "COc1ccc(Cl)cc1C(=O)NCCc1ccc(S(=O)(=O)NC(=O)NC2CCCCC2)cc1", "note": "[Glibenclamide]", "values": [{"measurement": "glomerular separation", "setting": "[1]", "result": "0.804 ± 0.39"}, {"measurement": "glomerular width", "setting": "[2]", "result": "1.05 ± 0.023"}, {"measurement": "fraction of imaged embryos annotated as normal kidney", "setting": "[3]", "result": 0.818}, {"measurement": "pronephric angle neck segment", "setting": "[4]", "result": "0.999 ± 0.047"}]}
{"compound": "CN1CCC(=C2c3ccccc3C=Cc3ccccc32)CC1", "note": "[Cyproheptadine hydrochloride]", "values": [{"measurement": "glomerular separation", "setting": "[1]", "result": "1.28 ± 0.31"}, {"measurement": "glomerular width", "setting": "[2]", "result": "0.94 ± 0.06"}, {"measurement": "fraction of imaged embryos annotated as normal kidney", "setting": "[3]", "result": 0.667}, {"measurement": "pronephric angle neck segment", "setting": "[4]", "result": "1.2 ± 0.081"}]}
{"compound": "CN[C@H](CC(C)C)C(=O)N[C@H]1C(=O)N[C@@H](CC(N)=O)C(=O)N[C@H]2C(=O)N[C@H]3C(=O)N[C@H](C(=O)N[C@H](C(=O)O)c4cc(O)cc(O)c4-c4cc3ccc4O)[C@H](O)c3ccc(c(Cl)c3)Oc3cc2cc(c3O[C@@H]2O[C@H](CO)[C@@H](O)[C@H](O)[C@H]2O[C@H]2C[C@](C)(N)[C@H](O)[C@H](C)O2)Oc2ccc(cc2Cl)[C@H]1O", "note": "[Vancomycin hydrochloride]", "values": [{"measurement": "glomerular separation", "setting": "[1]", "result": "0.943 ± 0.23"}, {"measurement": "glomerular width", "setting": "[2]", "result": "0.978 ± 0.033"}, {"measurement": "fraction of imaged embryos annotated as normal kidney", "setting": "[3]", "result": 0.909}, {"measurement": "pronephric angle neck segment", "setting": "[4]", "result": "1.06 ± 0.077"}]}
{"compound": "COc1ccc([C@@H]2CC(=O)c3c(O)cc(O[C@@H]4O[C@H](CO[C@@H]5O[C@@H](C)[C@H](O)[C@@H](O)[C@H]5O)[C@@H](O)[C@H](O)[C@H]4O)cc3O2)cc1O", "note": "[Hesperidin]", "values": [{"measurement": "glomerular separation", "setting": "[1]", "result": "0.827 ± 0.15"}, {"measurement": "glomerular width", "setting": "[2]", "result": "0.938 ± 0.045"}, {"measurement": "fraction of imaged embryos annotated as normal kidney", "setting": "[3]", "result": 0.917}, {"measurement": "pronephric angle neck segment", "setting": "[4]", "result": "0.981 ± 0.012"}]}
{"compound": "NCCc1ccc(O)c(O)c1", "note": "[Dopamine hydrochloride]", "values": [{"measurement": "glomerular separation", "setting": "[1]", "result": "1.08 ± 0.44"}, {"measurement": "glomerular width", "setting": "[2]", "result": "1.05 ± 0.054"}, {"measurement": "fraction of imaged embryos annotated as normal kidney", "setting": "[3]", "result": 0.917}, {"measurement": "pronephric angle neck segment", "setting": "[4]", "result": "1.011 ± 0.005"}]}
{"compound": "C/C(=C(\\CCOP(=O)(O)O)SC(=O)c1ccccc1)N(C=O)Cc1cnc(C)nc1N", "note": "[Benfotiamine]", "values": [{"measurement": "glomerular separation", "setting": "[1]", "result": "1.54 ± 0.89"}, {"measurement": "glomerular width", "setting": "[2]", "result": "0.995 ± 0.021"}, {"measurement": "fraction of imaged embryos annotated as normal kidney", "setting": "[3]", "result": 0.75}, {"measurement": "pronephric angle neck segment", "setting": "[4]", "result": "0.949 ± 0.013"}]}
{"compound": "OC(Cn1cncn1)(Cn1cncn1)c1ccc(F)cc1F", "note": "[Fluconazole]", "values": [{"measurement": "glomerular separation", "setting": "[1]", "result": "1.11 ± 0.31"}, {"measurement": "glomerular width", "setting": "[2]", "result": "0.967 ± 0.095"}, {"measurement": "fraction of imaged embryos annotated as normal kidney", "setting": "[3]", "result": 0.917}, {"measurement": "pronephric angle neck segment", "setting": "[4]", "result": "0.978 ± 0.021"}]}
